Results taken from PubChem BioAssay.
Activity calls are given as the source filed them.

How the values were obtained:
Albumin (Bos taurus) = Albumin (Bos taurus) (UniProt P02769); assay: bovine serum albumin binders on microarray, profiling panel, artefact control for SMM control protein annotation, biochemical, small-molecule microarray, Alexa647 label, 635/667 nm fluorescence (AID 1118); conditions: BSA-A647 binding, fluorescence 635 nm, higher = more signal;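 also: score merges 667 nm emission intensity and signal-to-noise per printed compound spot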
Albumin (Bos taurus), sequence (P02769 whole entry, looked up): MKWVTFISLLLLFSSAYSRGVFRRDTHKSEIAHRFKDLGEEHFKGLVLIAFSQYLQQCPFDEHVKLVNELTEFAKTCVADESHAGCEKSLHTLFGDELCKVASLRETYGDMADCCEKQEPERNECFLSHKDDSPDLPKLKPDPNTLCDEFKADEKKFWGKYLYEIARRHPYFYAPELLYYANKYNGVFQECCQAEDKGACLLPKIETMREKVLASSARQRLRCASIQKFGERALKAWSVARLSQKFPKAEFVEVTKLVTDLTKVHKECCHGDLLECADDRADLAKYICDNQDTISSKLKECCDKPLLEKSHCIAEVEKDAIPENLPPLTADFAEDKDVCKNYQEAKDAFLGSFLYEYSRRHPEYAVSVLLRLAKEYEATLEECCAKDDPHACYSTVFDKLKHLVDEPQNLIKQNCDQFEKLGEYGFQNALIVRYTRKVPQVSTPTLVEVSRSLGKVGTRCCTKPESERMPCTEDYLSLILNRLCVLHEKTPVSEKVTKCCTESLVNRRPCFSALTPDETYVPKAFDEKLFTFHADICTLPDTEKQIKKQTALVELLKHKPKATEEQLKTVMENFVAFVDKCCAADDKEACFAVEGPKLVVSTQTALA

[1] = small-molecule microarray binders of probe aXIP, primary screen, biochemical, NeuroSMM set, 635/667 nm fluorescence (AID 1119); conditions: higher = more signal, called active from +8 up or from −8 down;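 also: probe is the protein aXip251-270 applied at 1 µg/mL to compound-printed slides; binding of probe to printed compounds measured as 667 nm fluorescence plus signal to noise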
[2] = small-molecule binders of probe aNOTCH3, primary screen, biochemical, small-molecule microarray, 635/667 nm fluorescence (AID 1120); conditions: higher = more signal;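 also: probe is a biotin-tagged antibody raised against NOTCH3 rather than NOTCH3 protein; score merges spot fluorescence near 667 nm with spot signal to noise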
[3] = small-molecule binders of probe aNOTCH2, primary screen, biochemical, small-molecule microarray, 635/667 nm fluorescence (AID 1121); conditions: higher = more signal;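 also: score merges feature fluorescence read at 667 nm with its signal to noise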
[4] = molecular target: Carbonic anhydrase 2 (Homo sapiens) (UniProt P00918); assay: CAII small-molecule binders, profiling panel, biochemical, small-molecule microarray, Alexa647-labelled CAII (AID 1122); conditions: CAII-A647 binding fluorescence, higher = more signal
[5] = COS7 lysate on small-molecule microarray, probe aHis, 635 nm (AID 1123); conditions: COS7 cell lysate, fluorescence, higher = more signal;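 also: z-score combines 667nm fluorescence intensity with signal-to-noise per printed compound spot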
[6] = compound binding in COS7 lysate, probe aLAP1, primary screen, cell lysate, small-molecule microarray (AID 1124); conditions: probe aLAP1, fluorescence, higher = more signal;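 also: lysate comes from COS7 cells expressing LAP1 and is applied at 0.3 µg/mL; score merges spot fluorescence near 667 nm with signal-to-noise over triplicate slides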
Sam68 (KHDRBS1) = assay: Sam68 small-molecule binders, primary screen, biochemical, small-molecule microarray, 635 nm fluorescence (AID 1125); conditions: small-molecule microarray binding, higher = more signal;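 also: score merges 667 nm channel intensity with signal to noise over triplicate slides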
[7] = test system: Chordin-like protein 2 (CHRDL2); assay: CHRDL2 small-molecule binders, primary screen, biochemical, small-molecule microarray, 635 nm fluorescence (AID 1126); conditions: small-molecule microarray binding, fluorescence 635 nm; higher = more signal;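 also: printed compound slides probed with Chrdl2 protein at 4 µg/mL for 1 h at 4 C; score merges 667 nm emission intensity with signal to noise over three replicate slides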
[8] = molecular target: Concanavalin-A (Canavalia ensiformis) (UniProt P02866); assay: ConA small-molecule binders, primary screen, artefact control for SMM control protein annotation, biochemical, small-molecule microarray, Alexa647 label, 635 nm (AID 1127); conditions: ConA-A647 binding fluorescence, higher = more signal;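 also: z combines 667 nm emission intensity with signal-to-noise across three replicate slides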
Concanavalin-A (Canavalia ensiformis), sequence (P02866 whole entry, looked up): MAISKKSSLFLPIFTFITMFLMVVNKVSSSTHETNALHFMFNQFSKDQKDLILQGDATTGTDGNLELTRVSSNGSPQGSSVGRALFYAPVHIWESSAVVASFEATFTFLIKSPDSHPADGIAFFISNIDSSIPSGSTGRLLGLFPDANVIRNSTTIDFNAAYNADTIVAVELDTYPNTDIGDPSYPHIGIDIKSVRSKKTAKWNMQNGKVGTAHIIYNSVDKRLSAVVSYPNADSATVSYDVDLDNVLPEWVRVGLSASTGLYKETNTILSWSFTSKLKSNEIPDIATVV

[9] = anti-His antibody binders, primary screen, artefact control for SMM control protein annotation, biochemical, small-molecule microarray, 635 nm fluorescence (AID 1128); conditions: anti-His Alexa647 antibody binding, higher = more signal;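 also: score merges feature fluorescence with signal-to-noise for each printed compound spot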
[10] = test system: Human papillomavirus type 1a E7 protein (residues 1-88); assay: HPV1a E7 small-molecule binders, primary screen, biochemical, small-molecule microarray, residues 1-88, 635 nm (AID 1129); conditions: small-molecule microarray binding, fluorescence 635 nm; higher = more signal
[11] = molecular target: Focal adhesion kinase 1 (Homo sapiens) (UniProt Q05397); assay: small-molecule microarray binders of FAK, primary screen, biochemical, 635/667 nm fluorescence, BSA, DTT (AID 1130); conditions: PTK2 binding, 635 nm fluorescence, higher = more signal;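 also: composite of spot emission at 667 nm and signal to noise over triplicate slides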
Focal adhesion kinase 1 (Homo sapiens), sequence (Q05397 whole entry, looked up): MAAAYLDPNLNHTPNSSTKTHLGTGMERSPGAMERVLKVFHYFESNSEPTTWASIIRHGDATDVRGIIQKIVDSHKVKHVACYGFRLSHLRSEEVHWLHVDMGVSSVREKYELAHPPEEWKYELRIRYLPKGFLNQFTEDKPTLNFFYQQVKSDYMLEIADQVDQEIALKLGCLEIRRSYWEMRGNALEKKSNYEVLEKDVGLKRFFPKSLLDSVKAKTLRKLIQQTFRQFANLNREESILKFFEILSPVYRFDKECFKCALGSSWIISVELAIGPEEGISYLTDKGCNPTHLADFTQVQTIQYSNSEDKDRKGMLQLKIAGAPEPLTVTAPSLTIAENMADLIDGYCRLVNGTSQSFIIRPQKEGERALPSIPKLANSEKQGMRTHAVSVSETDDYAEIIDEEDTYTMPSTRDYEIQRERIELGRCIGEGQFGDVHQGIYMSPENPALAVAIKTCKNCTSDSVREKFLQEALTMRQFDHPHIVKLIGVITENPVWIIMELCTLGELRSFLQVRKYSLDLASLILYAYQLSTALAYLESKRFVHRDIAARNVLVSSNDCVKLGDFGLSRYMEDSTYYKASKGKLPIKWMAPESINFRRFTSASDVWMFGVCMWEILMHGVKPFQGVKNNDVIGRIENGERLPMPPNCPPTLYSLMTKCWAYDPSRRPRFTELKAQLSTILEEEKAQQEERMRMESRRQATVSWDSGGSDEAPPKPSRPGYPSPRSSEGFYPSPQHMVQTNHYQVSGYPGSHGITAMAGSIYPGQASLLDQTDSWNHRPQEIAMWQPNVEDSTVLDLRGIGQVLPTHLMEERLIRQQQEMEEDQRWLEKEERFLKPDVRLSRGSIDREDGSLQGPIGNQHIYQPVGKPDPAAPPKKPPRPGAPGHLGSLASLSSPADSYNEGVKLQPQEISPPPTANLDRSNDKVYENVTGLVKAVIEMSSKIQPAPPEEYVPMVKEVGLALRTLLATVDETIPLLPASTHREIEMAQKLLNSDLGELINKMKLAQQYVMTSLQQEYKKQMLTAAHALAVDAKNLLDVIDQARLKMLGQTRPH

[12] = test system: Fibrinogen (Alexa647-labelled); assay: fibrinogen binders on compound microarrays, profiling panel, artefact control for SMM control-protein annotation, biochemical, small-molecule microarray, 635/667 nm fluorescence (AID 1131); conditions: fibrinogen-A647 binding fluorescence, higher = more signal;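 also: z-score merges 667 nm fluorescence with per-spot signal-to-noise over triplicate slides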
[13] = molecular target: Follistatin (Homo sapiens) (UniProt P19883); assay: follistatin binders on small-molecule microarrays, primary screen, biochemical, small-molecule microarray, 635/667 nm fluorescence (AID 1132); conditions: FST binding, 635 nm fluorescence, higher = more signal
Follistatin (Homo sapiens), sequence (P19883 whole entry, looked up): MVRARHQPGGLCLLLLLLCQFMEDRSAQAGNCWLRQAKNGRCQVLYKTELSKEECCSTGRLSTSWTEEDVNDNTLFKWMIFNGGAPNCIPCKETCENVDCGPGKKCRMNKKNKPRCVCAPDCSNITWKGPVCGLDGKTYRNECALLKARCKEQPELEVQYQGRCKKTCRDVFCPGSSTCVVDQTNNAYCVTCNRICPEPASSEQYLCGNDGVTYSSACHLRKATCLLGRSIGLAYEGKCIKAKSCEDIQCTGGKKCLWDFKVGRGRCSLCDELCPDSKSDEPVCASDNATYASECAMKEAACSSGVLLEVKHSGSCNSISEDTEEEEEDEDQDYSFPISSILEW

[14] = molecular target: Fibroblast growth factor 2 (Homo sapiens) (UniProt P09038); assay: FGF2 binders on small-molecule microarrays, primary screen, biochemical, small-molecule microarray, 635/667 nm fluorescence (AID 1133); conditions: small-molecule microarray binding, FGF2, fluorescence 635/667; higher = more signal
Fibroblast growth factor 2 (Homo sapiens), sequence (P09038 whole entry, looked up): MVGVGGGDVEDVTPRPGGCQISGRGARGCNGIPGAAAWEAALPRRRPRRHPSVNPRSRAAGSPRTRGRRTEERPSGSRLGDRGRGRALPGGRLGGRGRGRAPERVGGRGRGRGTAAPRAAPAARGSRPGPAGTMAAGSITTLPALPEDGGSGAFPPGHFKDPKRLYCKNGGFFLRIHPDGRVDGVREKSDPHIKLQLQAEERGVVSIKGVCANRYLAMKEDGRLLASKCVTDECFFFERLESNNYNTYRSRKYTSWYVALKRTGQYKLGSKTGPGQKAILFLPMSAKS

[15] = mitochondrial membrane potential change in A549 cells, profiling panel, cell-based, JC-1 fluorescence, basal, 24 h, 100 nL (AID 1138); conditions: higher = more signal;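 also: A549 lung adenocarcinoma cells under basal conditions with no added stimulus; test concentration not given here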
Lefty1 = Lefty1 binders on small-molecule microarrays, primary screen, biochemical, small-molecule microarray, 635/667 nm fluorescence (AID 1139); conditions: small-molecule microarray binding, fluorescence 635/667; higher = more signal
[16] = test system: wheat germ agglutinin (Triticum aestivum), Alexa647-labelled; assay: wheat germ agglutinin binders on compound microarrays, profiling panel, artefact control for SMM control-protein annotation, biochemical, small-molecule microarray, 635/667 nm fluorescence (AID 1140); conditions: WGA-A647 binding, 635 nm fluorescence, higher = more signal;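 also: score merges 667 nm feature emission with signal to noise over triplicate slides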
[17] = molecular target: Luciferin 4-monooxygenase (Photinus pyralis) (UniProt P08659); assay: firefly luciferase enzyme inhibitors, primary screen, biochemical, luminescence, purified enzyme, 2006 set (AID 1141); conditions: SteadyGlo luminescence, 30 min, higher = more signal, called active from +8 up or from −8 down;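 also: cell-free assay with purified firefly luciferase at 100 ng per well in PBS; test concentration not given here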
Luciferin 4-monooxygenase (Photinus pyralis), sequence (P08659 whole entry, looked up): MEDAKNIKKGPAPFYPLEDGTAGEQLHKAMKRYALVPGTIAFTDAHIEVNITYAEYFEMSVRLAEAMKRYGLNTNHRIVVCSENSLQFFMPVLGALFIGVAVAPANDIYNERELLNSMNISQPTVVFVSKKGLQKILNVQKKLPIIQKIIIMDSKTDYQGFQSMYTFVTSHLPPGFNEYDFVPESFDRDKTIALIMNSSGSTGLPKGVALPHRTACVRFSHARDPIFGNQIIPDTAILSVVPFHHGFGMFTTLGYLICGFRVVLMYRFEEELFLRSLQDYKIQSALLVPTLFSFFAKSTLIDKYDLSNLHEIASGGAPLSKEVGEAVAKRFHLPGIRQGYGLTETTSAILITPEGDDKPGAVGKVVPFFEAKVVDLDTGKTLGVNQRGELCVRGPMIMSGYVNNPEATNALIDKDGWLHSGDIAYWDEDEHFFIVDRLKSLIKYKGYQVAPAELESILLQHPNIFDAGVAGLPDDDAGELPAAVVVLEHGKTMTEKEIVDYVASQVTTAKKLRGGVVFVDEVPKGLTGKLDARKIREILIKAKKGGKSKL

Row | Compound | composite z-score (Albumin (Bos taurus)) | composite Z-score [1] | composite z-score [2] | composite z-score [3] | composite z-score [4] | composite z-score [5] | composite z-score [6] | composite z-score (Sam68 (KHDRBS1)) | composite z-score [7] | composite z-score [8] | composite z-score [9] | composite z-score [10] | composite z-score [11] | composite z-score [12] | composite z-score [13] | composite z-score [14] | z-score [15] | composite z-score (Lefty1) | composite z-score [16] | z-score [17]
1 | COC(=O)[C@H]1O[C@@H](c2c(OC)c(OC)c(C)c(OC)c2OC)[C@H](C)[C@@H](O)[C@H]1C | 0.354 | 0.0421 (inactive) | 0.0414 | -0.0349 | 0.0615 | 1.04 | -0.203 | 1.28 | 0.31 | 0.86 | 0.377 | 0.998 | 0.169 | 0.902 | 0.694 | 0.577 | 0.274 | 1.08 | 0.526 | -0.246 (inactive)
2 | CC(=O)Nc1ccc([C@@H]2N[C@H](C(=O)O)CC[C@H]2C)cc1 | 0.0499 | 0.237 (inactive) | -0.132 | -0.203 | -0.172 | -0.0725 | 0.0356 | 0.22 | 0.65 | 0.36 | 0.328 | 0.557 | 1.12 | 0.669 | 0.205 | 0.284 | 2.05 | 0.701 | -0.11 | -1.38 (inactive)
3 | CCN1C(=O)[C@H]2[C@H]3[C@H](O)[C@H](O)CC(=O)[C@@H]3CC[C@H]2C1=O | 0.4 | -0.141 (inactive) | -0.0377 | -0.179 | 0.0044 | 0.304 | 0.335 | 0.826 | 0.503 | 0.735 | 0.562 | 0.899 | -0.049 | 0.583 | 0.468 | 0.226 | 1.39 | 0.547 | 0.187 | -0.497 (inactive)
4 | COC(=O)CC=C[C@@H](C)[C@@H]1C=C[C@H](O)[C@@H](CO)O1 | 0.0642 | 0.0543 (inactive) | -0.364 | -0.0717 | -0.184 | 0.189 | -0.171 | -0.111 | 0.951 | -0.379 | -0.29 | 0.392 | -0.281 | 0.201 | 1.04 | 0.413 | 0.204 | 0.767 | -0.375 | -0.203 (inactive)
5 | CCOC(=O)[C@H](Cc1ccccc1)NC(=O)CCC1CC(OC(=O)NCc2ccc3c(c2)OCO3)CC2(CCCC(COC(=O)NCCc3ccccc3OC)O2)O1 (stereo not given in full) | 0.485 | -0.344 (inactive) | 0.0225 | -0.184 | 0.253 | 1.05 | -0.0407 | 1.29 | 1.06 | 1.1 | 0.969 | 1.2 | 0.492 | 1 | 1.07 | 1.32 | -0.654 | 1.36 | 0.63 | 0.274 (inactive)
